From PubChem BioAssay AID624297 (National Center for Advancing Translational Sciences (NCATS), 2012)
About 6,200 (1.8%) of roughly 340,000 compounds were called active. About 10% were inconclusive and are not listed. Calls come from the whole dose curve; as a rule, active = well fitted activation curve with a large enough effect; inconclusive = small, poorly fitted or top-dose-only effect; inactive = no such curve, though single readings can be large or run the other way. What follows is part of a selection rich in actives, with near analogues and random picks from the rest. A call without a number means that no potency is given here.

experiment: A quantitative high throughput screen for small molecules that induce DNA re-replication in SW480 colon adenocarcinoma cells.; note: nearly all actives have a fitted effect of over 55% in size; conditions: Hoechst DNA content imaging, 48 h; series mostly up to 46.1 µM
In short: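 Cells (250 per well) received 23 nL compound or DMSO by pin tool and were kept 48 hr at 37 C, 5% CO2. Nuclei were then stained with Hoechst for 40 min and scanned for DNA content.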
Potency is the fitted concentration of half-maximal effect.

| Structure (SMILES) | re-replication activation | Potency |
| --- | --- | --- |
| COc1ccc(C(CCN(Cc2ccc(OC)c(OC)c2)C(=O)CCl)c2ccccc2)cc1 (centres undefined) | – | 23.1 µM (active) |
| Cc1cc(C(=O)Nc2ccccc2N2CCOCC2)c2ccccc2n1 | – | inactive |
| CC(C)(C)OC(=O)C1=C(CO)CS[C@@H]2[C@H](NC(=O)Cc3ccccc3)C(=O)N12 | – | inactive |
| COc1ccc(CSc2nc(N3CCOCC3)c3c(c2C#N)CC(C)(C)OC3)cc1 | – | inactive |
| NC1=NOC(=O)C1C1CCCCC1 (centres undefined) | – | inactive |
| CN(c1ccccc1)S(=O)(=O)c1ccc(Cl)c(C(=O)OCC(=O)NCc2ccco2)c1 | – | inactive |
| O=C(COC(=O)c1cccnc1Cl)NC(=O)NC1CCCCC1 | – | inactive |
| Cc1cccc(C(=O)N[C@H](C(=O)NCc2cccs2)C(C)C)c1 | – | inactive |
| Cn1c(=S)sc2ccc3ccccc3c21 | – | inactive |
| CN(C(=O)c1cccc(NC(=O)Cc2ccc(NC(=O)C3CCN(C(=O)C4CCCCC4)CC3)cc2)c1)C1CCC1 | 10.8% [at 9.22 µM] (inactive) | – |
| Cc1nn(Cc2ccc(C(=O)N3N=C(C(F)F)CC3(O)C(F)F)cc2)c(C)c1[N+](=O)[O-] (centres undefined) | – | inactive |
| Cc1c(/C=N\NC(=O)c2cc3ccccc3o2)c2ccccc2n1C | – | 9.2 µM (active) |
| COc1ccc(S(=O)(=O)N2CCC(C(=O)NCc3ccco3)CC2)cc1C | – | inactive |
| CCc1ccc(C(=O)C(C)OC(=O)CN2C(=O)NC3(CCCC3)C2=O)cc1 (centres undefined) | – | 3.26 µM (active) |
| CCCn1c(=NC(C)=O)c(C(=O)OCC)cc2c(=O)n3ccccc3nc21 | – | inactive |
| CCN(CC)C(=O)[C@H]1C[C@H](CC(=O)NCC23CC4CC(CC(C4)C2)C3)C(=O)N2CCc3c([nH]c4cc(CCC(=O)N(C)C)ccc34)[C@]12C | 25.4% [at 9.22 µM] (inactive) | – |
| COc1ccc(CCNC(=O)C(Sc2ccccn2)c2ccccc2)cc1OC (centres undefined) | – | inactive |
| Cc1ccc(CC(=O)Nc2ccc(S(=O)(=O)N3CCOCC3)cc2)cc1C | – | inactive |
| O=C(Nc1cccc2cccnc12)c1cccc(Cl)c1 | – | inactive |
| CCN1CCN(C(c2cccnc2)c2cc(Cl)c3cccnc3c2O)CC1 (centres undefined) | – | 20.6 µM (active) |
| C=CCn1c(SCc2c(C)noc2C)nc2sc3c(c2c1=O)CCC(C)C3 (centres undefined) | – | 9.2 µM (active) |
| Nc1nonc1-n1nnc(C(=O)N/N=C/c2cc(Br)ccc2O)c1CSC1=NCCS1 | – | 13 µM (active) |
| COc1ccc(CCN2CC(C(=O)OCC(=O)NCc3ccccc3Cl)CC2=O)cc1OC (centres undefined) | – | inactive |
| CC(=O)OCC(=O)C1(O)CCC2C3CC(C)C4=CC(=O)CCC4(C)C3C(O)CC21C (centres undefined) | – | inactive |
| COC(=O)c1c(NC(C)=O)sc(C(=O)Nc2ccccc2OC)c1C | – | inactive |

| Structure (SMILES) | re-replication activation | Potency |
| --- | --- | --- |
| Cc1cccc(C)c1NC(=O)C(c1ccccc1)N1CC(=O)Nc2ccccc21 (centres undefined) | – | inactive |
| CCO[C@@H]1OC(C(N)=O)=C[C@H](c2ccc(Br)cc2)[C@H]1CCCO | – | inactive |
| Cc1ccc(S(=O)(=O)N2CCCCC2)cc1NC(=O)CCNC(=O)c1ccccc1 | – | inactive |
| Cc1ccc(-c2cc(=O)c3ccc(Cl)cc3[nH]2)cc1 | – | inactive |
| COc1ccccc1N1CCN(C(=O)c2cc(=O)c3cc(C)ccc3o2)CC1 | – | inactive |
| COc1ccc(S(=O)(=O)N2C[C@H]3CON(C)[C@H]3C[C@H]2c2cccc(Br)c2)cc1 | -5.21% [at 9.22 µM] (inactive) | – |
| CNC(=O)COC(=O)c1cc(-c2ccc(OC)cc2)nc2ccccc12 | – | inactive |
| CC(C)(C)OC(=O)C[C@H]1C/C=C\C[C@@H](CC(=O)N[C@H](CO)Cc2ccccc2)C(=O)NC[C@@H](c2ccccc2)OC1=O | – | inactive |
| CCCC(=O)C1CCN(Cc2ccccc2)CC1 | – | inactive |
| COc1ccc(/C=N/NS(=O)(=O)c2ccc(NC(C)=O)cc2)cc1 | – | inactive |
| N#C/C(=C(/O)COC(=O)COc1ccc(Cl)cc1)c1nc2ccccc2[nH]1 | – | 29.1 µM (active) |
| CC(=NNC(=O)c1ccncc1)c1ccc(Cl)c(Cl)c1 | – | inactive |
| Cc1ccc(-c2ccnc3[nH]n(-c4ccccc4)c(=O)c23)cc1 | – | inactive |
| Cc1cccc(Nc2nc3c(S(=O)(=O)c4ccccc4)nnn3c3ccccc23)c1C | – | inactive |
| COc1ccc(CCC(=O)Nc2ccc(Cl)c(S(=O)(=O)N3CCOCC3)c2)cc1OC | – | inactive |
| CCCNC(=O)c1c(N)n(-c2ccc(S(N)(=O)=O)cc2)c2nc3ccccc3nc12 | – | 0.82 µM (active) |
| Cc1ccc(SC(CC(=O)c2ccc(C(C)(C)C)cc2)C(=O)O)cc1 (centres undefined) | – | 20.6 µM (active) |
| COc1ccccc1N1CCN(CC(=O)NC(=O)NCc2ccco2)CC1 | – | 5.8 µM (active) |
| Cc1ccc(/C=C/C(=O)Nc2ccc([N+](=O)[O-])c(NC(=O)/C=C/c3ccc(C)o3)c2)o1 | – | inactive |
| Cc1ccn(CCC(=O)N2c3ccccc3CC2C)n1 (centres undefined) | – | inactive |
| NN=C(NN=Cc1ccccc1)c1ccccc1 | – | inactive |
| Nc1nonc1-n1nnc(C(=O)N/N=C/c2ccccc2O)c1CN1CCCC1 | – | inactive |
| COCCN(CCOC)S(=O)(=O)c1ccc(/C(O)=C(\C#N)c2nc3ccccc3[nH]2)cc1 | – | inactive |
| Cc1cc2c(cc1C)NC1(C[C@H]3CCC(=O)N4CC[C@@H](C1)[C@@H]34)C(=NC(C)(C)CC(C)(C)C)N2 (some centres undefined) | – | inactive |
| Cc1cnc(NC(=O)CSc2nnc(-c3ccc(Cl)cc3Cl)n2N)s1 | – | inactive |

| Structure (SMILES) | re-replication activation | Potency |
| --- | --- | --- |
| CCN1CCC(O)(/C=C/c2ccc(C)cc2)C(C(=O)/C=C/c2ccc(C)cc2)C1 (centres undefined) | – | inactive |
| C=CCN1C=C(C(=O)c2ccccc2)C(=O)CC1 | – | inactive |
| CC(=O)N1CCc2ccc(N)cc21 | – | inactive |
| C/C(CC(=O)NCc1ccc(Cl)cc1)=N\NC(=O)COc1ccc(C)cc1Br | – | 14.6 µM (active) |
| CCCN(CCC)S(=O)(=O)c1cc2c(cc1Br)CCN2C(=O)CC | – | inactive |
| COc1cc(OC)cc(C(=O)N[C@H](C(=O)NNC(=O)c2ccc(Br)cc2)C(C)C)c1 | – | inactive |
| OC(COc1ccccc1)CN1CCN(c2cccc(Cl)c2)CC1 (centres undefined) | – | inactive |
| COc1ccc(-c2nc3cnccn3c2NC2CCCCC2)cc1-c1cccc(Cl)c1 | – | 5.17 µM (active) |
| CCCC1=Nc2cc(C(=O)NCc3ccco3)ccc2Sc2ccccc21 | – | 5.17 µM (active) |
| CCO[C@H]1OC(C(=O)NCc2ccccc2)=C[C@@H](c2coc3ccccc3c2=O)[C@@H]1CCCO | – | inactive |
| Cc1ccc(CN2CCC(n3nccc3NC(=O)CCCc3ccccc3)CC2)o1 | – | inactive |
| COc1cccc(N2CCN(CC(=O)Nc3ccnn3C3CCCC3)CC2)c1 | – | inactive |
| CCOC(=O)C1=CN(Cc2ccc(Br)cc2)S(=O)(=O)N(C)C1C (centres undefined) | – | inactive |
| O=C1C(Cl)=C(Oc2ccccc2)C(=O)c2ccccc21 | – | 2.06 µM (active) |
| O=C1/C(=C\c2cccnc2)CN(Cc2ccccc2)C/C1=C\c1cccnc1 | – | 0.13 µM (active) |
| CC(C)(C)OC(=O)NNc1c2ccccc2nc2ccccc12 | – | inactive |
| O=C1CN(C(=O)COC(=O)/C=C/c2ccc(F)cc2)c2ccccc2N1 | – | inactive |
| COc1ccc2c(C(=O)c3ccc(C)cc3)n(CCC(N)=O)[n+]([O-])c2c1 | – | inactive |
| CCNC(=O)CSc1nc(-c2ccccc2)cs1 | – | inactive |
| COc1ccccc1-c1nc(SC)n[nH]1 | – | inactive |
| C=CCSc1nc2c(c(=O)[nH]c(=O)n2C)n1Cc1ccccc1 | – | 1.64 µM (active) |
| COc1ccc(/C=C2/CCCc3ccccc3C2=O)cc1 | – | 9.2 µM (active) |
| O=C(NCCc1ccc(F)cc1)c1ccc2nccnc2c1 | – | inactive |
| CCOC(=O)C(CO)NC(=O)C1(NC(C)=O)CCCC1 (centres undefined) | – | inactive |
| Cc1cc(C)c(C=NNc2nc3c([nH]2)c(=O)n(C)c(=O)n3C)c(C)c1 | – | inactive |

| Structure (SMILES) | re-replication activation | Potency |
| --- | --- | --- |
| c1ccc(-n2nnnc2NC2CCCCCC2)cc1 | – | 3.66 µM (active) |
| CCOc1ccc2nc(NCCNC(=O)C(C)(C)C)c(C)cc2c1 | – | inactive |
| S=C(Nc1ccccc1)Nc1ccc2ccccc2c1 | – | inactive |
| Cc1noc(C)c1C(=O)NCCc1ccc(S(N)(=O)=O)cc1 | – | inactive |
| O=C(O)C(=Cc1ccccc1[N+](=O)[O-])c1ccccc1 | – | inactive |
| COc1cccc(/C=N/NC(=O)c2[nH]nc3c2CCc2ccccc2-3)c1O | – | 3.26 µM (active) |
| CCOC(=O)c1c(S(=O)(=O)Nc2ccc(CN3CCC(C)CC3)cc2)c(C)n(C)c1C | – | inactive |
| Cc1[nH]c2ccc(C(=O)N3CCN(C)CC3)cc2c1C | – | inactive |
| O=C1NCC(c2ccccc2)(c2ccccc2)C(=O)N1 | – | inactive |
| O=C(O)C(c1cccs1)C1(O)CCCCC1 (centres undefined) | – | inactive |
| CCOC(=O)CCC(NC(=O)c1ccc(CNc2nc3cc(C(F)(F)F)ccc3nc2C(=O)OCC)cc1)C(=O)OCC (centres undefined) | – | inactive |
| Cc1cc(C(=O)N/N=C/c2ccc(N3CCOCC3)cc2)c(C)o1 | – | inactive |
| NC(=O)c1ccccc1N(Cc1ccccc1)S(=O)(=O)c1ccccc1 | – | inactive |
| Cc1ccc(Cn2c(C)c3cnn(CC(=O)NCCN4CCOCC4)c(=O)c3c2C)cc1 | – | inactive |
| Cc1cc(Nc2cc(N3CCN(C)CC3)nc(Sc3ccc(NC(=O)C4CC4)cc3)n2)n[nH]1 | – | 0.259 µM (active) |
| CCCCN1CC(CO)Oc2cccc(F)c2S1(=O)=O (centres undefined) | – | inactive |
| O=C1NC[C@@H](c2ccccc2)OC(=O)[C@H](Cc2ccc(F)cc2)CC/C=C/C[C@H]1CC(=O)N(CCO)Cc1ccccc1 | – | inactive |
| CCOc1ccccc1CNS(=O)(=O)c1cc(-c2cc(C)no2)ccc1C | – | inactive |
| O=C(Nc1nnc(Cc2ccc(Cl)cc2)s1)c1cccnc1 | – | 18.4 µM (active) |
| C/C(=N\Nc1ccccc1)c1cccs1 | – | inactive |
| O=C(NCCN1CCOCC1)c1ccc(/C=C2\Sc3ccccc3N(Cc3ccc(F)cc3)C2=O)cc1 | – | inactive |
| CCOc1cccc(SCc2noc(C(=O)NC(C)C)c2C(=O)O)c1 | – | inactive |
| CC1(C)C(=O)CCC2(C)C1=CCC1C2C(=O)CC2(C)C1CCC2(O)C(=O)CO (centres undefined) | – | inactive |
| COc1ccccc1NS(=O)(=O)c1ccc(C)c(C(=O)NNC(=O)c2csc(N3CCOCC3)n2)c1 | – | inactive |
